Test results published in PubChem BioAssay (Tox21).
Values joined by “and” are separate entries in the source; they are usually repeats but may differ in a detail not shown here. Equal values may be shown once. Records with an inconclusive call do not appear. Where a call stands in place of a potency, no number is given. The source holds several records for some structures; these can differ, active in one and inactive in another. Active and inactive are the calls of the source. Unless noted, calls follow the shape of the dose curve; as a rule, active = well fitted curve in the direction sought with a large enough effect in the repeat runs; inconclusive = weak or mixed curves; inactive = no such curve, though single readings can be large; an effect the other way counts as inactive or inconclusive.

Legend:
[1] = qHTS assay to identify aromatase inhibitors - cell viability counter screen (AID 743084);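 also: cells stimulated with testosterone during compound exposure; nearly all actives have a fitted effect of over 55% in size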
[2] = target: Aryl hydrocarbon receptor (Homo sapiens) (UniProt P35869); test: qHTS assay to identify small molecule that activate the aryl hydrocarbon receptor (AhR) signaling pathway (AID 743085); also: nearly all actives have a fitted effect of over 15% in size; also: potency is read from the fitted curve at half-maximal effect;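 as to activation: HG2L7.5c1 human HepG2 liver cells with stably integrated DRE-driven firefly reporter; series mostly up to about 70 µM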
Method in brief: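 Cell line HG2L7.5c1 (human hepatoma, 20× DRE-luc). Plated, 5 h 37C, compound/DMSO added, 24 h 37C. CellTiter-Fluor 30 min 37C → fluorescence; then ONE-Glo 30 min RT → luminescence.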

[3] = qHTS assay to identify small molecule that activate the aryl hydrocarbon receptor (AhR) signaling pathway - cell viability counter screen (AID 743086);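 also: HepG2 liver cells carrying the AhR DRE luciferase reporter; series mostly up to about 70 µM; nearly all actives have a fitted effect of over 45% in size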
Method in brief: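 Cytotoxicity counter screen: CellTiter-Fluor signal (30 min, 37 C) in 4000 HepG2 cells/well carrying the DRE-luciferase reporter, following 24 h compound exposure at 37 C.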

[4] = target: Peroxisome proliferator-activated receptor gamma (Homo sapiens) (UniProt P37231); test: qHTS assay to identify small molecule agonists of the peroxisome proliferator-activated receptor gamma (PPARg) signaling pathway (AID 743094; active = well fitted activation curve with a large enough effect in the signal ratio in the repeat runs, not every such curve was filed as active; the % refers to the signal ratio)
Method in brief: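 Following 5 h plating at 37C, PPARg-bla HEK293H cells receive compound or DMSO for 17 h; fluorescence intensity is recorded after LiveBLAzer B/G loading for 1 h at room temperature.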

[5] = target: Peroxisome proliferator-activated receptor gamma (Homo sapiens) (UniProt P37231); test: qHTS assay to identify small molecule antagonists of the peroxisome proliferator-activated receptor gamma (PPARg) signaling pathway (AID 743191; calls by dose curve; also: series mostly up to about 63 µM; nearly all actives have a fitted effect of over 30% in size)
Method in brief: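 Beta-lactamase reporter under UAS control in HEK293H PPARg-bla cells; compound treatment 17 h at 37C. Read-out: fluorescence intensity after 1 h room-temperature incubation with LiveBLAzer B/G FRET substrate.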

[6] = qHTS assay for small molecule agonists of the antioxidant response element (ARE) signaling pathway - cell viability counter screen (AID 743203; calls by dose curve; also: nearly all actives have a fitted effect of over 55% in size)
Method in brief: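 Compounds in DMSO were pinned onto ARE-bla HepG2 cells plated 5 hrs earlier at 2,000 cells/well. Sixteen hours later at 37C/5% CO2, CellTiter-Glo was added and luminescence measured after 30 min at room temperature.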

[7] = qHTS assay for small molecule activators of the heat shock response signaling pathway - cell viability counter screen (AID 743209); also: nearly all actives have a fitted effect of over 50% in size; also: potency is read from the fitted curve at half-maximal effect
Method in brief: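 Counter screen for cytotoxicity in HeLa HSE-bla reporter cells. Treatment was 5 h at 37 C; viability was detected by luminescent ATP assay (CellTiter-Glo) in the same wells as the beta-lactamase read.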

[8] = qHTS assay for small molecule activators of the heat shock response signaling pathway (AID 743210; active = well fitted activation curve with a large enough effect in the signal ratio in the repeat runs, with a control signal flat, not every such curve was filed as active; the % refers to the signal ratio;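 also: HeLa cells with beta-lactamase reporter driven by heat shock elements; series mostly up to about 63 µM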)
Method in brief: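 In HSE-bla HeLa cells, 5 h compound incubation (37 C) precedes addition of LiveBLAzer B/G substrate; after 2.5 h at room temperature, fluorescence intensity indicates reporter induction.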

[9] = target: Peroxisome proliferator-activated receptor delta (Homo sapiens) (UniProt Q03181); test: qHTS assay to identify small molecule agonists of the peroxisome proliferator-activated receptor delta (PPARd) signaling pathway (AID 743212; calls by dose curve)
Method in brief: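 HEK293H UAS-bla reporter cells, human PPARd system; compounds delivered in DMSO after 5 h plating, then at 37 C. Beta-lactamase FRET read, 2 h RT substrate step.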

[10] = qHTS assay to identify small molecule antagonists of the peroxisome proliferator-activated receptor delta (PPARd) signaling pathway - cell viability counter screen (AID 743213); also: nearly all actives have a fitted effect of over 50% in size
Method in brief: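 Luminescence from CellTiter-Glo, added after the bla read and incubated 30 min at room temperature, gives viability of HEK293H PPARd-bla cells exposed to compounds for 17 h at 37 C with 300 nM L165041.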

[11] = target: Peroxisome proliferator-activated receptor delta (Homo sapiens) (UniProt Q03181); test: qHTS assay to identify small molecule antagonists of the peroxisome proliferator-activated receptor delta (PPARd) signaling pathway (AID 743215; active = well fitted inhibition curve with a large enough effect in the signal ratio in the repeat runs, not every such curve was filed as active; the % refers to the signal ratio;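 also: cells stimulated with agonist L165041 at 300 nM final during compound exposure; series mostly up to about 62 µM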)
Method in brief: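 With L165041 present at 300 nM final, compounds were incubated 17 h at 37 C on PPARd UAS-bla HEK293H cells. A FRET-based beta-lactamase substrate was then applied for 2 h at room temperature and fluorescence intensity recorded.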

[12] = qHTS assay to identify small molecule agonists of the farnesoid-X-receptor (FXR) signaling pathway - cell viability counter screen (AID 743218); also: nearly all actives have a fitted effect of over 45% in size; also: potency is read from the fitted curve at half-maximal effect
Method in brief: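 After 16 h at 37 C with test compounds, FXR-bla HEK 293T cells were given LiveBLAzer B/G substrate for 2 h at RT and then CellTiter-Glo; luminescence was taken after 30 min.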

[13] = qHTS assay to identify small molecule antagonists of the farnesoid-X-receptor (FXR) signaling pathway - cell viability counter screen (AID 743221; active = well fitted cell-killing curve with a large enough effect in the repeat runs, not every such curve was filed as active; also: nearly all actives have a fitted effect of over 50% in size)
Method in brief: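 Luminescence from CellTiter-Glo measures cytotoxicity in GeneBLAzer FXR-UAS-bla HEK 293T cells. Cells were exposed to compounds with 50 uM chenodeoxycholic acid (final) for 16 h at 37 C, in wells also used for the reporter readout.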

[14] = target: Vitamin D3 receptor (Homo sapiens) (UniProt P11473); test: qHTS assay to identify small molecule agonists of the vitamin D receptor (VDR) signaling pathway (AID 743222; calls by dose curve)
Method in brief: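 VDR-bla cells were seeded, left 4 h, treated with compounds in DMSO for 16 h, incubated 2 h at RT with B/G FRET substrate, and read for fluorescence.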

[15] = target: Vitamin D3 receptor (Homo sapiens) (UniProt P11473); test: qHTS assay to identify small molecule antagonists of the vitamin D receptor (VDR) signaling pathway (AID 743223; active = well fitted inhibition curve with a large enough effect in the signal ratio in the repeat runs, not every such curve was filed as active; the % refers to the signal ratio)
Method in brief: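 Antagonist mode uses 1alpha,25-dihydroxyvitamin D3 at 3 nM final as stimulus. VDR-bla cells receive compounds in DMSO, incubate 16 h at 37C, then a beta-lactamase FRET substrate for 2 h at room temperature before fluorescence measurement.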

[16] = qHTS assay to identify small molecule antagonists of the peroxisome proliferator-activated receptor gamma (PPARg) signaling pathway - cell viability counter screen (AID 743194); also: nearly all actives have a fitted effect of over 55% in size
Method in brief: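 Viability was measured as CellTiter-Glo luminescence in GeneBLAzer PPARg UAS-bla HEK293H cells. These cells had been exposed 17 h at 37 C to compounds together with rosiglitazone at 50 nM final, with the beta-lactamase readout taken in the same wells.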

[17] = qHTS assay to identify small molecule agonists of the peroxisome proliferator-activated receptor delta (PPARd) signaling pathway - cell viability counter screen (AID 743211); also: nearly all actives have a fitted effect of over 55% in size
Method in brief: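 HEK293H PPARd-bla, 3000 cells/well; 5 h preincubation 37C/5% CO2; cpd in DMSO, 17 h 37C; B/G FRET substrate 2 h RT; CellTiter-Glo 30 min RT, luminescence.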

[18] = qHTS assay for small molecule agonists of the antioxidant response element (ARE) signaling pathway (AID 743202; active = well fitted activation curve with a large enough effect in the signal ratio in the repeat runs, not every such curve was filed as active; the % refers to the signal ratio)
Method in brief: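 An ARE-responsive beta-lactamase gene stably integrated in HepG2 cells serves as reporter. After 5 h plating and 16 h compound incubation at 37 C, fluorescence of the B/G FRET substrate was measured.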

[19] = target: Bile acid receptor (Homo sapiens) (UniProt Q96RI1); test: qHTS assay to identify small molecule antagonists of the farnesoid-X-receptor (FXR) signaling pathway (AID 743217; active = well fitted inhibition curve with a large enough effect in the signal ratio in the repeat runs, not every such curve was filed as active; the % refers to the signal ratio)
Method in brief: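 In this cell-based antagonist screen, inhibition of CDCA-driven (50 uM final) UAS-beta-lactamase expression in HEK 293T cells was measured by FRET fluorescence following 16 h compound exposure at 37 °C.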

[20] = target: Bile acid receptor (Homo sapiens) (UniProt Q96RI1); test: qHTS assay to identify small molecule agonists of the farnesoid-X-receptor (FXR) signaling pathway (AID 743220; active = well fitted activation curve with a large enough effect in the signal ratio in the repeat runs, not every such curve was filed as active; the % refers to the signal ratio)
Method in brief: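 Beta-lactamase reporter under UAS control in GeneBLAzer FXR HEK 293T cells (5000/well) measured with LiveBLAzer FRET substrate after 2 h at room temperature. Compound exposure lasted 16 h at 37C.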

Sequence of Peroxisome proliferator-activated receptor delta (Homo sapiens) (Q03181 whole entry, looked up): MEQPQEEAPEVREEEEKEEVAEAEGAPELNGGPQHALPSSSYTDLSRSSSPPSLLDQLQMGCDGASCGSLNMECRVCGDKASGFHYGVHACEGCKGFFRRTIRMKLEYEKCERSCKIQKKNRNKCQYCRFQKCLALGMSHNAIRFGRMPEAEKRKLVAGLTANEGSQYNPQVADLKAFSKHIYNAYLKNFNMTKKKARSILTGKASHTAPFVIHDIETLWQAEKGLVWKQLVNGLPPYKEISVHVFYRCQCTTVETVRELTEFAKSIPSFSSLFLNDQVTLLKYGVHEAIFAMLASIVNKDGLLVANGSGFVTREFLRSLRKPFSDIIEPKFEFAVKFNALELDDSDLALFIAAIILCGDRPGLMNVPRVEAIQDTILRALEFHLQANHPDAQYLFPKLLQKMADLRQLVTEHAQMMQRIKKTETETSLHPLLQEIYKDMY
Sequence of Vitamin D3 receptor (Homo sapiens) (P11473 whole entry, looked up): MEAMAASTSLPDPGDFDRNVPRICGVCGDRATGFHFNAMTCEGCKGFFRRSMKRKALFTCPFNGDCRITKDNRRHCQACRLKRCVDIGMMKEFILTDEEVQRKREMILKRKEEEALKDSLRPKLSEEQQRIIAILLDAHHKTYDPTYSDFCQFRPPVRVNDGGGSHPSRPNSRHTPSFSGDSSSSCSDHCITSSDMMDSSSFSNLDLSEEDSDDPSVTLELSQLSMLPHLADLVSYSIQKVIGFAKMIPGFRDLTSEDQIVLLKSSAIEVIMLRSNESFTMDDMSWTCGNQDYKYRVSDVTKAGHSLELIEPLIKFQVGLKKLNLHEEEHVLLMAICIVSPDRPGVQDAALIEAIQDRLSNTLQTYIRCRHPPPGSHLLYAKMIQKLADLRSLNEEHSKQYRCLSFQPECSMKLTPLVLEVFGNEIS
Sequence of Aryl hydrocarbon receptor (Homo sapiens) (P35869 whole entry, looked up): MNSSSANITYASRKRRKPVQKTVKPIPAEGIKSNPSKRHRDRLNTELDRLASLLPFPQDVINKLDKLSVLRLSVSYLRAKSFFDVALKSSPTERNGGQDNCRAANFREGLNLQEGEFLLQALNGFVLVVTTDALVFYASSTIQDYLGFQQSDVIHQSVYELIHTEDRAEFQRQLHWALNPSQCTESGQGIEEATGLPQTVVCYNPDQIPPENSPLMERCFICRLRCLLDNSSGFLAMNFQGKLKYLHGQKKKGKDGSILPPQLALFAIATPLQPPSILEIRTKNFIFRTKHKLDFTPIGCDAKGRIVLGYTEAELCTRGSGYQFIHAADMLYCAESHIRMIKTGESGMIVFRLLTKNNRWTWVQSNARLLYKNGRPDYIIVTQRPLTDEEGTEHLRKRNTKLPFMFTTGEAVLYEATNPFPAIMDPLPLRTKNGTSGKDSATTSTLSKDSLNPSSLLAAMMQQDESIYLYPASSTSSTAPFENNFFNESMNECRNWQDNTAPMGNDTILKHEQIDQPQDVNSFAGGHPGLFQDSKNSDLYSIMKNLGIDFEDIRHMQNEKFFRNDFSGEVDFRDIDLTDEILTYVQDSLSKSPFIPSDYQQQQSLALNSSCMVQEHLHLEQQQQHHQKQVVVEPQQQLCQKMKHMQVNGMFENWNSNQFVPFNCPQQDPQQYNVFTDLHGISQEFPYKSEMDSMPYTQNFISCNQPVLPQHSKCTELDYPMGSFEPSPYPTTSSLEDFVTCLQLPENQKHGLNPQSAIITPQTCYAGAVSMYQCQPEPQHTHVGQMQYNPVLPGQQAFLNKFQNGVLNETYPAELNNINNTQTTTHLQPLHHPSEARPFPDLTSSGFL
Sequence of Bile acid receptor (Homo sapiens) (Q96RI1 whole entry, looked up): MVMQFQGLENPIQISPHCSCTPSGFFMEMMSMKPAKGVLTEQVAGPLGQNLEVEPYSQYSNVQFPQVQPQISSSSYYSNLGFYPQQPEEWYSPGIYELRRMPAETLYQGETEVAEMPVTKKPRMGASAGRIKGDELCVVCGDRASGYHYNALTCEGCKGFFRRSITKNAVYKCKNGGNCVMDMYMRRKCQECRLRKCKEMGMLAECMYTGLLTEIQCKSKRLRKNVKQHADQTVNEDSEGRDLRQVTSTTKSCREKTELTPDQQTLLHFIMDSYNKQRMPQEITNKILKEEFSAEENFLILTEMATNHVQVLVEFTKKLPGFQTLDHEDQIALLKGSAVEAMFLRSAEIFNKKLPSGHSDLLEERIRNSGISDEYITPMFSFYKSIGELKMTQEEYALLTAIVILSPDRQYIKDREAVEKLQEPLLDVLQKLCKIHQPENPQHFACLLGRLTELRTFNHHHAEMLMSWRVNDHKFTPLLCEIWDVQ
Sequence of Peroxisome proliferator-activated receptor gamma (Homo sapiens) (P37231 whole entry, looked up): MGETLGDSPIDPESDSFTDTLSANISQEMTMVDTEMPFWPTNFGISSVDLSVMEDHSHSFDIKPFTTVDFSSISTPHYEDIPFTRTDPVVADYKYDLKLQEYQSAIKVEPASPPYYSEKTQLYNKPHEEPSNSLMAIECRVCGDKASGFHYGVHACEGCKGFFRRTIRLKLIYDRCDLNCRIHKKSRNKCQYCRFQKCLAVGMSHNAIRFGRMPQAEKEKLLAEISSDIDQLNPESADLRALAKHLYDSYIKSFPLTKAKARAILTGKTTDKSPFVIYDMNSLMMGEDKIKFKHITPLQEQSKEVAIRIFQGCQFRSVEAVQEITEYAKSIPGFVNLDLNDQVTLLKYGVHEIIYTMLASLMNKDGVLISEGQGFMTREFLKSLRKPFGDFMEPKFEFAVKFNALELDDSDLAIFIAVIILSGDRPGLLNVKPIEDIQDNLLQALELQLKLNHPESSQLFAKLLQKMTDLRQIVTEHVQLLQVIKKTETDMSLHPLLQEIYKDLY

With `CC[Si](OC(C)=O)(OC(C)=O)OC(C)=O` the Potency [1] was “inactive”, the Potency [2] was “inactive” and the Potency [3] was “inactive”. The outcome [4] was “inactive”, the Potency [5] was “inactive” and the Potency [6] was “inactive”. The Potency [7] was “inactive”, the outcome [8] was “inactive” and the outcome [9] was “inactive”. The Potency [10] was “inactive”, the outcome [11] was “inactive” and the Potency [12] was “inactive”. For the same compound, the Potency [13] was “inactive”, the Potency [14] was “inactive” and the Potency [15] was “inactive”.

With `COC(=O)Nc1nc2ccc(Sc3ccccc3)cc2[nH]1` the Potency [1] was “inactive”, the Potency [2] was 1.8 µM (active) and 9.69 µM (active) and the Potency [3] was “inactive”. The outcome [4] was “inactive”, the Potency [16] was “inactive” and the Potency [6] was “inactive”. The Potency [7] was “inactive”, the outcome [9] was “inactive” and the Potency [10] was “inactive”. For the same compound, the Potency [12] was “inactive”, the Potency [13] was “inactive” and the Potency [14] was “inactive”.

In the case of `Cc1ccc(C(=O)O)o1`, the Potency [1] is reported as “inactive”, the Potency [2] is reported as “inactive” and the Potency [3] is reported as “inactive”. The outcome [4] was “inactive”, the Potency [5] was “inactive” and the Potency [6] was “inactive”. For the same compound, the Potency [7] was “inactive”, the outcome [8] was “inactive” and the Potency [17] was “inactive”. For the same compound, the outcome [9] was “inactive”, the Potency [10] was “inactive” and the outcome [11] was “inactive”. The Potency [13] was “inactive”, the Potency [14] was “inactive” and the Potency [15] was “inactive”.

In the case of `CCCCC/C=C\C/C=C\CCCCCCCC(=O)OC`, the Potency [1] is reported as “inactive”, the Potency [2] is reported as “inactive” and the Potency [3] is reported as “inactive”. The outcome [4] was “inactive”, the Potency [18] was “inactive” and the Potency [6] was “inactive”. For the same compound, the Potency [7] was “inactive and 38.9 µM (active)”, the outcome [8] was “inactive” and the Potency [17] was “inactive”. The outcome [9] was “inactive”, the Potency [10] was “inactive” and the Potency [12] was “inactive and 54.9 µM (active)”. The Potency [13] was “inactive”.

In the case of `Nc1cc(-c2ccncc2)c[nH]c1=O`, the Potency [1] is reported as “inactive”, the Potency [2] is reported as “inactive” and the Potency [3] is reported as “inactive”. The outcome [4] was “inactive”, the Potency [5] was “inactive” and the Potency [6] was “inactive”. The Potency [7] was “inactive”, the outcome [8] was “inactive” and the Potency [17] was “inactive”. For the same compound, the outcome [9] was “inactive”, the Potency [10] was “inactive” and the outcome [11] was “inactive”. For the same compound, the Potency [12] was “inactive”, the Potency [13] was “inactive” and the Potency [14] was “inactive”.

In the case of `OC[C@@H](O)[C@H](O)[C@H](O)[C@@H](O)CO`, the Potency [1] is reported as “inactive”, the Potency [2] is reported as “inactive” and the Potency [3] is reported as “inactive”. The outcome [4] was “inactive”, the Potency [5] was “inactive” and the Potency [18] was “inactive”. The Potency [6] was “inactive”, the Potency [7] was “inactive” and the outcome [8] was “inactive”. The Potency [17] was “inactive”, the Potency [10] was “inactive” and the Potency [12] was “inactive”. For the same compound, the Potency [13] was “inactive”, the Potency [14] was “inactive” and the Potency [15] was “inactive”.

For `COCC(C)O` (stereo not drawn), the Potency [1] was “inactive”, the Potency [2] was “inactive” and the Potency [3] was “inactive”. For the same compound, the outcome [4] was “inactive”, the Potency [5] was “inactive” and the Potency [6] was “inactive”. The Potency [7] was “inactive”, the Potency [10] was “inactive” and the Potency [12] was “inactive”. For the same compound, the Potency [13] was “inactive”, the Potency [14] was “inactive” and the Potency [15] was “inactive”.

For `CCCCOCCO`, the Potency [1] was “inactive”, the Potency [2] was “inactive” and the Potency [3] was “inactive”. For the same compound, the outcome [4] was “inactive”, the Potency [5] was “inactive” and the Potency [18] was “inactive”. The Potency [6] was “inactive”, the Potency [7] was “inactive” and the outcome [8] was “inactive”. For the same compound, the Potency [17] was “inactive”, the outcome [9] was “inactive” and the Potency [10] was “inactive”. The outcome [11] was “inactive”, the outcome [19] was “inactive” and the Potency [12] was “inactive”. The outcome [20] was “inactive”, the Potency [13] was “inactive” and the Potency [14] was “inactive”. For the same compound, the Potency [15] was “inactive”.

For `CCCCCC/C=C/CCCCCCCC(=O)O`, the Potency [1] was “inactive”, the Potency [2] was “inactive” and the Potency [3] was “inactive”. For the same compound, the outcome [4] was “inactive”, the Potency [16] was “inactive” and the Potency [6] was “inactive”. The Potency [7] was “inactive”, the outcome [8] was “inactive” and the Potency [17] was “inactive”. The outcome [9] was “inactive”, the Potency [10] was “inactive” and the outcome [11] was “inactive”. The outcome [19] was “inactive”, the Potency [12] was “inactive” and the outcome [20] was “inactive”. For the same compound, the Potency [13] was “inactive” and the Potency [15] was “inactive”.
